In the library only some 19% were active in any assay of this set; here they are far more common.
Lassa entry inh = qHTS for Inhibitors of binding or entry into cells for Lassa Virus. Potency, µM (doses to about 37.9 µM), for the others: at the top dose activity change, negative = inhibition, actives largely listed as inhibitors. 1.2% of 300,000 active. Lassa virus pseudotype entry inhibition, cell reporter; calls by dose curve; tested in HEK293 cells; further: potency means the concentration at half of the fitted maximal effect; on the % scale 0 is the no-effect control and ±100 the full control effect; nearly all actives have a fitted effect of over 50% in size
Pf growth 48h = Primary qHTS for delayed death inhibitors of the malarial parasite plastid, 48 hour incubation; 5.9% of 310,000 active; Potency, µM (highest dose often 28.7 µM), without a hit: at the highest dose activity change, negative = inhibition, actives largely listed as inhibitors; P. falciparum luciferase growth in erythrocytes, 48 h; AID 504832, 2011; further: potency means the concentration at half of the fitted maximal effect; on the % scale 0 is the no-effect control and ±100 the full control effect
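First compound was added to culture medium, then infected red cells at 0.1% parasitemia and 2% hematocrit (final). After incubation at 37 C under 5% CO2, luciferase detection reagent was dispensed and light output recorded.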
Pf growth 96h = Primary qHTS for delayed death inhibitors of the malarial parasite plastid, 96 hour incubation; P. falciparum luciferase reporter growth, 96 h; Potency, µM (top dose mostly 28.7 µM), inactives show at the highest dose activity change, negative = inhibition, actives largely listed as inhibitors; 6.9% of 320,000 active; AID 504834, 2011; further: potency means the concentration at half of the fitted maximal effect; on the % scale 0 is the no-effect control and ±100 the full control effect
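96 h incubation, 37 C, 5% CO2, of luciferase-reporter P. falciparum-infected RBCs (2% hematocrit, 0.05% parasitemia final) with test compounds; endpoint luminescence.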
Cycloheximide cs = Cycloheximide Counterscreen for Small Molecule Inhibitors of Shiga Toxin. cell reporter, cycloheximide protein synthesis inhibition counterscreen. 12% of 300,000 active. max response, %; in the data active means max response mostly above about 13%, no sharp cut-off; inactive means mostly below about 14%; further: read at 38.3 µM for the half of the compounds with a filed dose; 0% is about no effect
Shiga inhibitor = A qHTS for Small Molecule Inhibitors of Shiga Toxin | Vero cells, Shiga toxin protein synthesis inhibition reporter | inhibition, % at 38.7 µM | 9.2% of 290,000 active; in the data active means inhibition mostly above about 28%, no sharp cut-off; inactive means mostly below about 43%; further: 0% is about no effect
MARV entry inh = qHTS for inhibitors of binding or entry into cells for Marburg Virus | Potency, µM (top dose mostly 37.8 µM), for inactives: at the highest dose activity change, negative = inhibition, usual class: inhibitors | AID 540276, 2011 | Marburg virus pseudotyped entry inhibition, cell reporter | 1.8% of 300,000 active; calls by dose curve; tested in HEK293 cells; further: potency means the concentration at half of the fitted maximal effect; on the % scale 0 is the no-effect control and ±100 the full control effect
Starred values were filed as active, the others as inactive; ? = inconclusive; · = not tested or not shown; + = active, no number; [ ] = another dose, or the depositor's remark. Unless noted, the call rests on the fitted dose curve; in most records, active means well fitted inhibition curve with a large enough effect; inconclusive means small, poorly fitted or top-dose-only effect, or another doubt; inactive means no such curve, though single readings can be large or run the other way.

SMILES	Lassa entry inh	Pf growth 48h	Pf growth 96h	Cycloheximide cs	Shiga inhibitor	MARV entry inh
CCN1CCN(CC(=O)Nc2ccc(C)c(Br)c2)CC1	·	·	13%	-3	-4	·
CC(=O)/C(=N/Nc1cccc(C)c1)N1CCOCC1	-15%	12%	·	-3	-13	?
O=C(N1CCCCC1)N1CCN(C(c2ccccc2)c2ccccc2)CC1	-8%	·	8.3µM*	-3	-8	0%
O=C(Cn1ncc2c([nH]c3ccccc32)c1=O)N1CCN(c2ccccn2)CC1	·	-14%	1.3µM*	0	-4	·
CCC1(C)Cc2nc(Cl)c(C#N)cc2CO1 (stereo unspecified)	·	1%	16%	1	17	·
O=C(NCc1ccc(Cl)cc1)c1cc(-c2ccco2)on1	13%	7%	0%	10	-15	17%
CC1(C)CC(NC(=O)COc2ccccc2Cl)CC(C)(C)N1	·	75%	1%	28*	95*	·
C#CCOCCOCCOCCNc1nc(N2CCN(C(=O)CCCCCCCCCCNC(=O)[C@H](CCCCN)n3cc(C)nn3)CC2)nc(N2CCN(C(=O)CCCCCCCCCCNC(=O)[C@@H]([C@H](C)CC)n3cc(CCCCCN)nn3)CC2)n1	·	3.3µM*	4.1µM*	·	·	·
CC(C)(C)NC(=O)c1cc2c(ccc3ccccc32)oc1=O	20%	22%	106%	27*	·	10%
CCCCn1nnnc1SCC(=O)Nc1ccc2c(c1)OCCO2	-4%	40%	?	7	17	12%[46.1 µM]
O=C(COc1ccc(-c2nnco2)cc1)NCc1ccccc1Cl	-9%	-4%	?	0	1	-22%
COc1ccccc1-n1nnnc1SC(C)C(=O)NC1CCCC1 (stereo unspecified)	-12%	-22%	21%	·	·	21%
C=C(C)COc1ccc(-c2nc(N)ncc2-c2ccc(OC)c(OC)c2)c(O)c1	-2%[46.1 µM]	?	?	-1	-6	13µM*
O=C(COC(=O)c1cccs1)NC1CCCC1	-3%[46.1 µM]	8%	?	20*	68	8%[46.1 µM]
Cc1ccc(OCCNC(=O)c2cc(=O)[nH]c3ccccc23)cc1	·	-1%	7%	-1	9	·
Nc1nc2ccc(NC(=O)c3ccco3)cc2s1	20%	104%	59%	51*	107*	8%[46.1 µM]
Cc1ccc2nc(CSc3nc(C)cc(C)c3C#N)[nH]c2c1	?	-82%	218%	46*	72	?
Cn1c(CCNC(=O)c2ccccc2)nc2cc(NC(=O)c3ccco3)ccc21	10%	40%	·	18	82	-16%
COCCN1CCN(C(=O)C2CCC(=O)N(Cc3ccc(Cl)cc3)C2)CC1 (stereo unspecified)	·	17%	9%	7	-11	·
COc1ccc(-n2nc(C(=O)NCC(=O)N3CCC4(CC3)OCCO4)c3ccccc3c2=O)cc1OC	?	?	4.7µM*	17*	37	?
CC1CCCN(C(=O)N2c3ccccc3Sc3ccccc32)C1 (stereo unspecified)	?	·	?	-3	-14	?
CN(CC(=O)Nc1cccc(Cl)c1)C1=NS(=O)(=O)c2ccccc21	-4%	·	·	·	·	-1%
COc1ccc(NC(=O)Nc2cccs2)cc1Cl	·	47%	-17%	39*	+	·
CN(C)c1ccc(/C=C/C(=O)c2ccc3c(c2)OCO3)cc1	?	150%	121%	·	·	-24%
Cc1ccc(N2NC(=O)/C(=C\c3cc4c(cc3[N+](=O)[O-])OCO4)C2=O)cc1C	-7%	10µM*	0%	-1	-12	5%
SMILES	Lassa entry inh	Pf growth 48h	Pf growth 96h	Cycloheximide cs	Shiga inhibitor	MARV entry inh
Cc1ccc2nc(NC(=O)c3ccc(OCC4CCCO4)cc3)sc2c1 (stereo unspecified)	?	-52%	?	46*	92*	?
CCNC(=O)CCn1nc(-c2ccc(C)cc2)c2ccccc2c1=O	-22%[46.1 µM]	-23%[0.00184 µM]	-3%	-10	-2	?
Cc1ccc2oc(=O)c3cnn(CC(=O)N4CCc5ccccc5C4)c3c2c1	·	·	2.6µM*	-8	-16	·
O=c1[nH]c(C2CCN(S(=O)(=O)c3ccc(S(=O)(=O)NC4CC4)cc3)CC2)nc2c1nnn2Cc1ccccc1	?	3.7µM*	8%	-4	-1	13%
Cc1nnsc1SCC(=O)O	-6%	43%	0%	-2	24	13%
CSc1nc(N)nc(SCC(=O)C(C)(C)C)c1C#N	7%	·	?	22	22	0%
COc1ccc(C(=O)N2CCN(Cc3ccccc3C(F)(F)F)CC2)cc1	10%[46.1 µM]	57%	-13%	-6	-11	0%[46.1 µM]
CCC(=O)N1c2ccccc2CC1C(=O)NCc1cc(Br)ccc1OC (stereo unspecified)	10%[46.1 µM]	·	·	·	·	·
CC(C)c1ccccc1NC(=O)COC(=O)CCN1C(=O)/C(=C\C=C\c2ccccc2)SC1=S	?	?	?	-1	17	?
O=C(c1ccco1)N1CCN(C(c2ccccn2)c2nnnn2C2CCCC2)CC1 (stereo unspecified)	21%	97%	57%	37*	86*	2%
CCC1(c2ccc(Cl)cc2)NC(=O)N(Cc2ccc(C(=O)OC)cc2)C1=O (stereo unspecified)	?	?	?	10	-8	8.9µM*
Cc1ccccc1NC(=O)CCN1C(=O)c2ccccc2C1=O	?	1%	?	-2	-13	-11%
CC(C)c1ccc2oc(=O)cc(CN3CCCCC3)c2c1	2%[46.1 µM]	7.4µM*	?	5	17	?
Oc1ccc(C=Nc2ccc(N3CCOCC3)cc2)c(O)c1	?	-30%	·	-6	-4	?
O=C(CCNS(=O)(=O)c1cccc2nsnc12)NCc1ccccc1	-4%	8%	1%	-8	-6	-16%[46.1 µM]
c1cc2c(cc1CN1CCOCC1)OCO2	3%	·	-12%	-1	-3	-4%
CCN(CC(=O)Nc1c(F)cccc1F)C(=O)c1cccnc1Sc1ccccc1	-19%	21%	39%	·	·	8%[46.1 µM]
CCS(=O)(=O)Nc1c(C(=O)OC)[nH]c2ccccc12	25%	12%	·	5	3	-2%
COc1ccccc1NS(=O)(=O)c1ccc(C)c(NC(=O)c2ccc(S(=O)(=O)N3CCCCCC3)cc2)c1	-13%	?	?	1	9	?
CCOc1ccc(-c2cccc(NC(=O)c3ccco3)c2)nn1	-11%	?	10µM*	·	·	-6%
CCOC(=O)c1ccc2ncc(C(=O)OCC)c(Nc3ccc(N4CCOCC4)cc3)c2c1	?	?	?	0	-6	7.9µM*
C=C(C)CN=c1scc(C)n1/N=C/c1ccco1	?	6%	?	2	10	-3%
O=C(NCc1cccnc1)Nc1ccc(Cl)cc1	?	6%	?	18*	22	17%[46.1 µM]

Screening results (PubChem BioAssay)
